Experimental data as given in PubChem BioAssay (NCATS).
Results filed as inconclusive are left out. Active and inactive are the calls of the source. Calls come from the whole dose curve; as a rule, active = well fitted inhibition curve with a large enough effect; inconclusive = small, poorly fitted or top-dose-only effect; inactive = no such curve, though single readings can be large or run the other way.

Test: P-glycoprotein substrates identified in KB-3-1 adenocarcinoma cell line, qHTS therapeutic library screen (AID 1346986); note: nearly all actives have a fitted effect of over 60% in size
Conditions: KB-3-1 parental cells viability, CellTiter-Glo, 72 h; at 44.5 µM (top of the series)
Description: The ATP-binding cassette transporters P-glycoprotein (P-gp) is known to limit brain penetration of many chemotherapy drugs. […] We used the CellTiter-Glo viability assay to test library compounds against the parental KB-3-1 human cervical adenocarcinoma cell line and the colchicine-selected sub-line KB-8-5-11 that over-expresses P-gp. KB-8-5-11 cells were also tested in the presence of a P-gp inhibitor (tariquidar) to assess reversability of transporter-mediated resistance. Of the tested compounds, a total of 90 P-gp substrates were identified including 55 newly identified P-gp substrates. Substrates were confirmed using an orthogonal killing assay against HEK-293 cells transfected with P-gp. As exemplars, we confirmed that AT7159 (cyclin-dependent kinase inhibitor); AT9283, (Janus kinase 2/3 inhibitor); ispinesib (kinesin spindle protein inhibitor); gedatolisib (PKI-587, phosphoinositide 3-kinase/mammalian target of rampamycin inhibitor); GSK-690693 (AKT inhibitor); and KW-2478 (heat shock protein 90 inhibitor) were substrates , and direct ATPase stimulation was assessed. ABCG2 was also found to confer high levels of resistance to AT9283, GSK-690693 and gedatolisib, while ispinesib, AT7519 and KW-2478 were weaker substrates.
The HeLa derivative cell line, KB-3-1, and its colchicine-selected, P-gp-overexpressing subline, KB-8-5-11 were maintained in DMEM with 10% FCS and Pen/Strep with glutamine at 37 degree C in 5% CO2. For KB-8-5-11 cells, colchicine was added to the medium at a concentration of 100 ng/mL. HEK-293 cells transfected with empty vector (pcDNA) or vector containing human ABCB1 (MDR-19) or ABCG2 (R-5) have been described previously (Robey, Lin, Qiu, Chan & Bates, 2011) and were maintained in EMEM supplemented with 10% FCS, Pen/Strep and glutamine with 2 mg/ml G418 to select for the expression of the transporter. Cultures were confirmed to be free of mycoplasma infection using the MycoAlert Mycoplasma Detection Kit (Lonza, Walkersville, MD). For the screen, assay medium was identical to culture medium except for KB-8-5-11 where colchicine was excluded from the medium.
All cell lines were plated into 1536-well plates at 500 cells/well in 5 uL media. Compounds were then pinned in dose-response using a 1536-head pin tool (Kalypsis, San Diego, CA) and plates were incubated at 37 degree C in 5% CO2 for an additional 72 h. CellTiter-Glo reagent (Promega) was dispensed into the wells, incubated for 5 min and luminescence was read on a ViewLux instrument (Perkin-Elmer). Cytotoxic compounds were defined as those that yielded a curve class of -1.1, -1.2, -2.1, -2.2, -2.3, or -2.4, a maximum response of >50% and an AC50 of < 10 uM. Cherry-picked hits from screening analysis were tested with both the KB pair of cell lines, and the pcDNA (empty vector control) and MDR-19 (P-gp overexpressing) pair were tested, in the absence and presence of tariquidar.
In the case of `CC1=CC(=O)c2ccccc2C1=O`, the outcome is reported as “inactive”.
In the case of `CCN1CCCC1CNC(=O)c1cc(S(N)(=O)=O)ccc1OC` (stereo not drawn), the outcome is reported as “inactive”.
With `CC1=C(C(=O)O)N2C(=O)[C@@H](NC(=O)C(N)c3ccccc3)[C@H]2SC1` (stereo partly drawn) the outcome was “inactive”.
With `Cc1oc(=O)oc1CN1CCN(c2cc3c(cc2F)c(=O)c(C(=O)O)c2n3C(C)S2)CC1` (stereo not drawn) the outcome was “inactive”.
With `O=NN(CCCl)C(=O)NC1CCCCC1` the outcome was “inactive”.
With `COc1c(N2CCNC(C)C2)c(F)cc2c(=O)c(C(=O)O)cn(C3CC3)c12` (stereo not drawn) the outcome was “inactive”.
With `CCN(CC)CCn1c(=O)c(Cc2ccc(OC)cc2)nc2ccccc21` the outcome was “inactive”.
In the case of `CN1CCN(c2c(F)cc3c(=O)c(C(=O)O)cn4c3c2OCN4C)CC1`, the outcome is reported as “inactive”.
For `CC(C)OC(=O)OCOP(=O)(CO[C@H](C)Cn1cnc2c(N)ncnc21)OCOC(=O)OC(C)C`, the outcome was “inactive”.
In the case of `COc1cc(NS(=O)(=O)c2ccc(N)cc2)nc(OC)n1`, the outcome is reported as “inactive”.
In the case of `CCn1cc(C(=O)O)c(=O)c2cc(F)c(N3CCNCC3)cc21`, the outcome is reported as “inactive”.
For `O=S(=O)(c1cccc2cnccc12)N1CCCNCC1`, the outcome was “inactive”.
For `COc1cnc(NS(=O)(=O)c2ccc(N)cc2)nc1`, the outcome was “inactive”.
With `CNS(=O)(=O)CCc1ccc2[nH]cc(C3CCN(C)CC3)c2c1` the outcome was “inactive”.
In the case of `Cc1ccnc2c1NC(=O)c1cccnc1N2C1CC1`, the outcome is reported as “inactive”.
With `O=C(O)CSCC(=O)NC1CCSC1=O` (stereo not drawn) the outcome was “inactive”.
In the case of `NC(=O)c1cccc(N)c1`, the outcome is reported as “inactive”.
With `CCOCC(O)COc1ccc(NC(=O)CC[S+](C)C)cc1` (stereo not drawn) the outcome was “inactive”.
With `CNC1CCCN(c2c(F)cc3c(=O)c(C(=O)O)cn(C4CC4)c3c2OC)C1` (stereo not drawn) the outcome was “inactive”.
For `O=C(O)c1cn(C2CC2)c2cc(N3CCNCC3)c(F)cc2c1=O`, the outcome was “inactive”.
With `CC1=NN(c2ccccc2)C(=O)C1` the outcome was “inactive”.
With `COC(c1ccccc1)(c1ccccc1)[C@H](Oc1nc(C)cc(C)n1)C(=O)O` the outcome was “inactive”.
With `CNNCc1ccc(C(=O)NC(C)C)cc1` the outcome was “inactive”.
For `O=C(N[C@H](CO)[C@H](O)c1ccc([N+](=O)[O-])cc1)C(Cl)Cl`, the outcome was “inactive”.
In the case of `COc1nc(N)nc2c1ncn2[C@@H]1O[C@H](CO)[C@@H](O)[C@@H]1O`, the outcome is reported as “inactive”.
With `Cc1noc(NS(=O)(=O)c2ccc(N)cc2)c1C` the outcome was “inactive”.
With `Cn1c(=O)c2c(ncn2CC(O)CO)n(C)c1=O` (stereo not drawn) the outcome was “inactive”.
For `CC(C(=O)O)c1ccc2c(c1)CC(=O)c1ccccc1S2` (stereo not drawn), the outcome was “inactive”.
For `CCCCOc1ccc(CC(=O)NO)cc1`, the outcome was “inactive”.
In the case of `Cc1cccc(N(C)C(=S)Oc2ccc3ccccc3c2)c1`, the outcome is reported as “inactive”.
With `OCc1ccc(-c2nn(Cc3ccccc3)c3ccccc23)o1` the outcome was “inactive”.
In the case of `Nc1nc(F)nc2c1ncn2[C@@H]1O[C@H](CO)[C@@H](O)[C@@H]1O`, the outcome is reported as “inactive”.
In the case of `CC(C)OC(=O)C(C(=O)OC(C)C)=C1SC=CS1`, the outcome is reported as “inactive”.
For `CCC(=O)O[C@]1(C(=O)SCF)[C@H](C)C[C@H]2[C@@H]3C[C@H](F)C4=CC(=O)C=C[C@]4(C)[C@@]3(F)[C@@H](O)C[C@@]21C`, the outcome was “inactive”.
In the case of `O=C(O)CCn1c2c(c3ccccc31)C[C@H](NS(=O)(=O)c1ccc(F)cc1)CC2`, the outcome is reported as “inactive”.
With `Cc1cc(NS(=O)(=O)c2ccc(N)cc2)no1` the outcome was “inactive”.
For `NS(=O)(=O)c1cc2c(cc1Cl)NC(C(Cl)Cl)NS2(=O)=O` (stereo not drawn), the outcome was “inactive”.
In the case of `COc1ccc(-c2ccc3cc(C(=O)O)ccc3c2)cc1C12CC3CC(CC(C3)C1)C2`, the outcome is reported as “inactive”.
